Consider five molecules from PubChem BioAssay AID2730 (National Center for Advancing Translational Sciences (NCATS), 2010).

Some of the results follow. Results filed as inconclusive are left out. Activity calls are given as the source filed them. Calls follow the shape of the dose curve; as a rule, active = well fitted inhibition curve with a large enough effect; inconclusive = small, poorly fitted or top-dose-only effect; inactive = no such curve, though single readings can be large or run the other way.

This test is described as follows: High Content Assay for Compounds that inhibit the Assembly of the Perinucleolar Compartment: Confirmation of PNC Inhibition. The note with it: PC3M PTB-GFP, PNC prevalence imaging, 16 h; series mostly up to 46.1 µM. The source says:
High Content Assay for Compounds that inhibit the Assembly of the Perinucleolar Compartment NIH Chemical Genomics Center [NCGC] NIH Molecular Libraries Probe Centers Network [MLPCN] MLPCN Grant: MH082371-01A2 Assay Submitter (PI): Sui Huang, Northwestern University, Feinberg School of Medicine, Cell and Molecular Biology, Chicago, Illinois. The perinucleolar compartment (PNC) is a non-membrane-bound nuclear subdomain that is associated with but structurally distinct from the nucleolus. The PNC is a heritable trait, in which the number of PNCs per cell in daughter cells often mimics that of their mother cells. The PNC is heterogeneous in shape, is stable through interphase, disassembles during mitosis, and reassembles in early G1. The PNC is concentrated with newly synthesized RNA polymerase III (pol III) RNAs (MRP RNA, RNAse P H1 RNA, hY RNAs[hY1, 2, 5], Alu RNA, and SRP [7SL] RNA) and RNA binding proteins (nucleolin, PTB, CUG-BP, KSRP, Raver1, Raver2, and Rod). […] Extensive in vitro studies have shown that the PNC is unique to tumor cells and preferentially forms in tumor cells derived from solid tissues. Examination of cancer cell lines from various origins and malignant capacities has shown that PNC prevalence correlates with the malignancy of tumors and has the potential to be developed as a pan-cancer prognostic marker. […] Although the PNC is associated with a DNA locus and a handful of components have been identified, much remains to be investigated regarding the structure and function of the PNC and its mechanistic link to cancer. We have previously shown that PNC prevalence reduction is a valid strategy to identify compounds that can be used to study the structure and function of the PNC. It is necessary, however, to create a screening platform that is able to test a large number of compounds in an automated fashion. Here we report the development and robustness of an automated whole-cell phenotypic image-based screening assay that is capable of identifying such compounds. Compounds active in the primary screen were then re-screened in concentration-response to confirm activity.
PNC High Content Imaging Assay Procedure: 1. Cells at a density of 75-90% confluency in T175 flasks were harvested using 7 ml TrypLE Express cell dissociation reagent. After dissociation (5 minutes room temperature incubation) 10 ml of complete media was added to the TrypLE/cell suspension. The liquid was transferred to a 50 ml Conical tube and cells were pelleted at 1000 RPM for 5 min. Supernatant was removed and cells were resuspended to a final density of 150-200 cells/ul in complete media. 2. Cells were plated in 5 ul volume (750-1000 cells/well) into 1536 well Black uclear Aurora Low Base plates and allowed to recover and adhere at 37 C in a humidified 5% CO2 incubator for 4 hours. 3. After 4 hour incubation, compound libraries (23 nl of […] in columns 5-48) were transferred to the plates in duplicate using a 1536 well pintool. Camptothecin positive control (59 uM final) was added to column 2 and 1:3 dilutions of camptothecin was added to column 3. DMSO negative controls were present in columns 1 and 4. 4. After a 16 hour incubation in the 37 C incubator, cells were fixed by the addition of 4 ul of 6% EM grade paraformaldehyde (containing 0.1% triton X 100) directly to the cells. The plates were incubated at room temperature for 20 minutes. […]
`N=c1c2c(-c3ccccc3)c(-c3ccccc3)n(Cc3ccccc3)c2ncn1CCCO`: the Potency was 4.47 µM (active).
Under `Cn1c2ccccc2c(=O)c2c(=O)n(Cc3ccco3)c(COc3ccccc3)nc21` stands 11.2 µM (active); under `CCOC(=O)c1c(-c2cccc(C)c2)csc1NC(=O)c1c(-c2ccccc2)noc1C`, 2.51 µM (active).
With `COC(=O)C1=C(C)N(c2ccc(Br)cc2)C(=O)/C1=C\c1ccco1`, the Potency entry is “inactive”.
For `COC(=O)c1ccc(CSc2ccccc2C)o1`, the Potency result was “inactive”.
